# The list is not random: actives were taken first. Their share in the collection is about 4.8%.
# NALP1 yeast inh – NALP1 inflammasome inhibitors in reconstituted yeast, colorimetric, S. cerevisiae, triplicate retest; inhibition, % at 10 µM; S. cerevisiae NALP1/ASC/caspase-1 growth, X-gal OD620, 72 h; 280,000 tested, 0.61% active; in the data active = inhibition mostly above about 24%, no sharp cut-off; inactive = mostly below about 32%
# PfHsp90 yeast 2 – growth inhibition of PfHsp90-expressing yeast, primary screen, antimalarial PfHsp90 inhibitor project, S. cerevisiae, BacTiter-Glo luminescence, single point, set 2; BacTiter-Glo ATP, 48 h; yeast lacking PDR1 and PDR3 efflux regulators; inhibition, % at 9.4 µM; 310,000 tested, 0.32% active; AID 504621, 2011;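 active = every replicate shows inhibition above about 80%, whatever the replicate mean, limit read from the data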;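 note: 0% = DMSO neutral controls and 100% = 20 µM radicicol positive controls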
# tim23-1 inh – growth inhibitors of tim23-1 mutant yeast, primary screen, luminescence, uHTS. S. cerevisiae tim23-1 growth, BacTiter-Glo luminescence, 24 h. inhibition, % at 20 µM. 330,000 tested, 1.3% active. AID 463212, 2010;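 active = growth inhibition of the mutant yeast at or above 50%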;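 note: temperature-sensitive mutant grown at 25 °C; plate controls were DMSO-treated mutant yeast for no effect and medium wells lacking yeast for full effect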
# tim10-1 inh – growth inhibitors of tim10-1 mutant yeast, primary screen, luminescence, uHTS; inhibition, % at 20 µM; AID 463190, 2010; S. cerevisiae tim10-1 ts strain growth, BacTiter-Glo, 24 h; 330,000 tested, 2.2% active;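 active = inhibition of at least 40%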;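 note: mutant grown at 25 °C; 0% = DMSO wells with yeast and 100% = wells holding no yeast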
# SKKanGAS inh – S. pyogenes SKKanGAS growth inhibitors in kanamycin, primary screen, streptokinase expression inhibitor project, SKKanGAS strain, BacTiter-Glo luminescence; 6 h; inhibition, % at 7.5 µM; 300,000 tested, 1.3% active; AID 1662, 2009;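 active = mean replicate score, as percent of positive control median, at least 50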;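 note: strain carries kanamycin resistance gene driven by streptokinase promoter and grows in 40 µg/ml kanamycin; loss of luminescence reflects streptokinase promoter inhibition or plain growth inhibition; 0% = median of DMSO wells and 100% = positive control at its reference dose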
# TIM10 inh – growth inhibitors of isogenic TIM10 control yeast, primary screen, counter-screen for tim10-1 yeast inhibitor project, luminescence, uHTS. AID 463195, 2010. inhibition, % at 10 µM. S. cerevisiae TIM10 strain growth, BacTiter-Glo luminescence, 24 h. 330,000 tested, 1.4% active;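 active = inhibition of 40% or more at the single tested concentration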;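 note: wild-type TIM10 isogenic control strain grown at permissive 25 °C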
# tim10-1 confirm – growth inhibitors of tim10-1 mutant yeast, confirmation, single concentration, luminescence, S. cerevisiae; shares compounds with tim10-1 inh; S. cerevisiae tim10-1 ts strain growth, BacTiter-Glo, 24 h; inhibition, % at 20 µM; 7,400 tested, 56% active;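 active = inhibition of yeast growth at or above a set limit in either of two repeat tests at 20 µM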;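 note: tim10-1 mutant grown at permissive 25 °C to find synthetic lethal compounds; 0% = DMSO yeast wells and 100% = medium wells without yeast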
# * = called active by the depositor; ? = inconclusive; nt = no result shown.
SMILES,NALP1 yeast inh,PfHsp90 yeast 2,tim23-1 inh,tim10-1 inh,SKKanGAS inh,TIM10 inh,tim10-1 confirm
Cc1csc(NC(=O)c2cccn2C)n1,-1.1,-7.9,15.4,1.8,15.4,8.2,nt
CN(C)c1ccc([C@@H]2[C@@H]([N+](=O)[O-])[C@H]3C=Cc4ccccc4N3[C@H]2C(=O)c2ccc(Cl)cc2)cc1,29.6,-5.4,33.3,44.8*,nt,17.3,25.8
CC(C)OC(=O)/C(C#N)=C/c1c[nH]c2ccccc12,37.4,-10.9,31.7,41.7*,-15.6,9.7,28.4
CCOC(=O)C(NC(=O)CC)(Nc1nc2c(s1)CCCC2)C(F)(F)F (stereo not given),11.9,75.0,10.8,11.9,-0.9,8.9,nt
CCN(CC)c1nc(-c2cccc(OC)c2O)nc2ccccc12,-12.7,-36.3,26.5,46.6*,10.2,28.8,36.2*
O=C(Nc1ccccc1)/C(=C/c1cccnc1)NC(=O)c1ccccc1,20.7,9.6,-4.7,-5.5,-2.7,1.0,nt
CCCCCCC(=O)O,nt,5.6,3.9,10.1,nt,7.4,nt
CCCCC(=O)Nc1ccc(C(=O)NNC(=S)NC(=O)c2ccco2)cc1,45.9,-12.5,-0.3,12.0,?,11.7,nt
COc1ccc(Cl)cc1S(=O)(=O)N1CCCC(C(=O)NCC(N)=O)C1 (stereo not given),nt,-0.5,5.5,-4.7,9.2,12.7,nt
CCc1ccccc1-n1nnnc1SCC(=O)Nc1ccc(N2CCN(C)CC2)cc1,19.3,28.2,10.0,24.9,-2.9,19.1,nt
Cc1nn(-c2ccc(F)cc2)c(Cl)c1/C=C/C(=O)OCC(=O)Nc1ccc(F)cc1F,26.9,15.4,14.4,6.7,9.4,6.4,nt
CCOC(=O)[C@H]1[C@H]2COc3ccc(C)cc3[C@@H]2N2C(=O)c3cc(Cl)ccc3NC(=O)[C@@]12C,nt,-26.2,33.9,40.1*,nt,23.5,16.9
COc1ccc(C2=NOC(C(=O)N3CCN(c4ccccc4OC)CC3)C2)cc1 (stereo not given),-21.3,-0.1,25.7,12.4,-4.1,3.3,nt
C[C@@H]1CC=C[C@H]2[C@H]1C(=O)N(Cc1ccccc1)[C@H]2c1ccoc1,-45.3,nt,5.5,49.9*,8.5,-1.9,34.4*
Cc1ccc(-c2csc(=S)n2CC(=O)OCC(=O)NCc2ccco2)cc1,6.5,nt,22.1,40.8*,-4.1,5.9,19.5
O=C(Nc1ccncc1)Nc1cccc(C(F)(F)F)c1,8.6,19.5,7.3,7.0,-10.3,0.9,nt
Cc1cc(C)n(CCc2nc(-c3ccc(F)cc3)cs2)n1,22.4,-2.2,30.4,45.0*,-6.6,36.9,37.9*
CC[n+]1ccccc1/C=C1\Sc2ccc(C)cc2N1C,14.2,5.7,24.1,41.2*,4.1,5.7,12.2
CCCC(=O)Nc1cc(-c2nnc(OC)c3ccccc23)ccc1N1CCCCC1,26.8,nt,37.4,48.8*,19.1,39.2,26.4
CCCOc1ccc(C(=O)NNC(=S)NC(=O)c2cc(-c3ccc(Cl)cc3)nc3ccccc23)cc1,4.5,-117.5,22.3,46.3*,99.3*,20.3,35.9*
CCOC(=O)Cc1csc2nc3sc(C)c(C)c3c(=O)n12,35.8,-107.5,17.1,43.2*,0.4,-6.3,12.8
O=C(NC(=S)Nc1ccccc1Cl)c1csnn1,16.9,7.8,30.8,9.9,8.4,19.2,nt
COc1ccc(Br)c(-c2nnc(CS(=O)(=O)c3ccccc3)o2)c1,-1.6,1.5,48.0,45.9*,-3.5,24.4,38.8*
N#CC(C(=O)Nc1ccc(Cl)c(Cl)c1)=C1Nc2ccccc2N1,12.1,-10.1,-10.5,44.9*,2.0,7.2,19.5
c1ccc(-c2cc(-c3nnc4n3N=C(c3ccc5ccccc5c3)CS4)[nH]n2)cc1,39.8,-21.5,26.5,47.8*,35.1,9.7,7.5

# Screening results from PubChem BioAssay.
